About 83,000 compounds went through this panel and 20% of them were active in at least one assay; those are over-represented in the sample as a whole.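 Negative percent growth values reflect cell death: -40 means 40% of the cells present at the start died, and -100 means all died.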 Values without a mark were called inactive. Activity calls are given as the source filed them. The calls were made as follows: active = growth percent below 10; inactive = the rest.

Common to all, as to experiment: NCI-60 one-dose screen, 48 h (100 = growth as untreated, 0 = no growth, -100 = all killed)
One assay concerns NCI-H23 lung. The settings on record: 10 µM unless noted.
For another assay, the system named is NCI-H226 lung. The settings on record: 10 µM unless noted.
The next assay relates to NCI-H322M lung. The note with it: 10 µM unless noted.
Another assay relates to NCI-H460 lung. The note with it: 10 µM unless noted.
The next assay relates to HOP-92 NSCLC. The note with it: 10 µM.
A further assay concerns NCI-H522 lung. The note with it: 10 µM.
The subject of another assay is A549/ATCC NSCLC. The note with it: 10 µM unless noted.
For another assay, the system named is 786-0 renal. The note with it: 10 µM unless noted.
In another assay the test system is COLO 205 colon. The note with it: 10 µM unless noted.
Another assay has as its system DU-145 prostate. The settings on record: 10 µM unless noted.
For the next assay, the system named is K-562 leukemia. The settings on record: 10 µM unless noted.
For a further assay, the system named is MALME-3M melanoma. The settings on record: 10 µM unless noted.
In another assay the test system is MDA-MB-231 breast. The settings on record: 10 µM unless noted.
The next assay concerns RXF 393 renal. The settings on record: 10 µM unless noted.
The test system of another assay is SF-268 CNS. The settings on record: 10 µM unless noted.
For another assay, the system named is SF-295 CNS. The note with it: 10 µM unless noted.
The subject of another assay is SF-539 CNS. The note with it: 10 µM unless noted.
The next assay relates to UACC-257 melanoma. The note with it: 10 µM unless noted.
The subject of the next assay is M14 melanoma. The note with it: 10 µM unless noted.

As for `O=C(/C=C1\C(=O)N(Cc2ccc([N+](=O)[O-])cc2)c2ccccc21)c1ccc(OCCN2CCCC2)cc1`, the growth is 69.2% in the assay on NCI-H23 lung; 78.5% with NCI-H226 lung; 66.2% in the assay on NCI-H322M lung; 91.4% in the assay on NCI-H460 lung; 46.2% with HOP-92 NSCLC; 38.5% in the assay on NCI-H522 lung. The growth is 93.4% with A549/ATCC NSCLC; 69.7% with 786-0 renal; 81% in the assay with COLO 205 colon; 42.9% with DU-145 prostate; 1.78% (active) in the assay on K-562 leukemia; 46.8% with MALME-3M melanoma. Moreover, the growth in the assay with MDA-MB-231 breast is 66.5%; in the assay on RXF 393 renal, 56.7%; in the assay on SF-268 CNS, 76.9%; in the assay on SF-295 CNS, 95.6%; in the assay with SF-539 CNS it was 67.6%; in the assay with UACC-257 melanoma, 88.4%. In addition, in the assay with M14 melanoma, the growth is 70.2%.

For `CCCCCCCCCCCCCCCC[n+]1cccc(C#N)c1`, the growth with NCI-H23 lung is 76.8%; with NCI-H226 lung, 80.2%; in the assay with NCI-H322M lung it was 82.8%; in the assay with NCI-H460 lung, 71.6%; in the assay on HOP-92 NSCLC it was 48.7%; in the assay with NCI-H522 lung it was 54.7%. Further, the growth in the assay with A549/ATCC NSCLC is 87.7%; in the assay on 786-0 renal it was 70.3%; in the assay with COLO 205 colon, 31.9%; in the assay on DU-145 prostate it was 68.2%; with K-562 leukemia it was 6.02% (active); in the assay with MALME-3M melanoma it was 92%. The growth was 69.7% with MDA-MB-231 breast; 17.4% in the assay with RXF 393 renal; 53.3% in the assay on SF-268 CNS; 91.5% in the assay on SF-295 CNS; 25.5% with SF-539 CNS; 103% with UACC-257 melanoma. Besides, in the assay on M14 melanoma, the growth is 62%.

On to `FC(F)(F)c1cccc(-c2[nH]ncc2-c2nnnn2-c2ccccc2)c1`, for which the growth in the assay with NCI-H23 lung was 73.9%; with NCI-H226 lung it was 76.2%; in the assay with NCI-H322M lung it was 57.7%; with NCI-H460 lung, 21.8%; in the assay on HOP-92 NSCLC it was 34.2%; with NCI-H522 lung, 23%. Besides, the growth was 41.8% with A549/ATCC NSCLC; 58.2% in the assay on 786-0 renal; 36% with COLO 205 colon; 76.1% in the assay with DU-145 prostate; 11.8% in the assay with K-562 leukemia; 61.6% in the assay with MALME-3M melanoma. Moreover, the growth in the assay with MDA-MB-231 breast is 41%; in the assay on RXF 393 renal it was -20.4% (active); in the assay on SF-268 CNS, 66.4%; with SF-295 CNS it was 56.7%; in the assay on SF-539 CNS it was 63.9%; in the assay with UACC-257 melanoma, 48.4%.

`COC1(OC)N=C(N)C2(C#N)C3(C(=O)Nc4ccccc43)C12C#N` (stereo not given): the growth in the assay with NCI-H23 lung is 81.6%; with NCI-H226 lung, 62.5%; in the assay on NCI-H322M lung it was 105%; in the assay with NCI-H460 lung, 104%; with HOP-92 NSCLC, 73%; in the assay with NCI-H522 lung, 80.7%. Moreover, the growth with A549/ATCC NSCLC was 104%; with 786-0 renal, 94.3%; with COLO 205 colon, 116%; in the assay on DU-145 prostate, 68.2%; in the assay with K-562 leukemia, 85.3%; with MALME-3M melanoma, -3.2% (active). In addition, the growth in the assay with MDA-MB-231 breast was 73.6%; in the assay with RXF 393 renal, 61%; in the assay on SF-268 CNS, 105%; in the assay on SF-295 CNS, 96.4%; with SF-539 CNS, 61.2%; with UACC-257 melanoma, 100%.

In the case of `CC1Cc2cc(F)ccc2-n2cccc21` (stereo not given), the growth with NCI-H23 lung is 98.5%; with NCI-H226 lung, 154%; in the assay with NCI-H322M lung, 100%; in the assay on NCI-H460 lung it was 98.7%; in the assay on HOP-92 NSCLC, 73.8%; in the assay on NCI-H522 lung, 101%. The growth in the assay on A549/ATCC NSCLC was 104%; in the assay on 786-0 renal, 111%; with COLO 205 colon, 94.6%; in the assay with DU-145 prostate, 106%; with K-562 leukemia, 108%; with MALME-3M melanoma, 101%. For the same molecule, the growth in the assay on MDA-MB-231 breast was 94%; in the assay with RXF 393 renal, 136%; with SF-268 CNS, 110%; with SF-295 CNS, 104%; with SF-539 CNS, 101%; with UACC-257 melanoma, 101%. Besides, the growth in the assay with M14 melanoma is 111%.

On to `COC(=O)c1ccc2[nH]c(O)c(C(=Nc3ccc(N(C)C(=O)CN4CCN(C)CC4)cc3)c3ccc4c(c3)OCO4)c2c1`, for which the growth with NCI-H23 lung is 5.66% (active); in the assay on NCI-H226 lung, 23.3%; in the assay with NCI-H322M lung it was 21%; in the assay with NCI-H460 lung, 8.35% (active); in the assay with HOP-92 NSCLC, 36.9%; with NCI-H522 lung, 2.17% (active). For the same molecule, the growth in the assay with A549/ATCC NSCLC was 5.98% (active); with 786-0 renal it was 14.4%; in the assay on COLO 205 colon, -54.4% (active); in the assay on DU-145 prostate, 7.84% (active); in the assay with K-562 leukemia it was 4.82% (active); in the assay with MALME-3M melanoma, -5.19% (active). For the same molecule, the growth with MDA-MB-231 breast was 12.5%; in the assay on RXF 393 renal it was -56.9% (active); in the assay with SF-268 CNS, 11.5%; with SF-295 CNS, 27.5%; in the assay on SF-539 CNS it was -19% (active); with UACC-257 melanoma it was 31.5%. Also, the growth in the assay on M14 melanoma is 10.5%.

As for `O=C1N/C(=N\c2nnc(-c3ccc(O)cc3)s2)S/C1=C\c1ccccc1O`, the growth in the assay with NCI-H23 lung was 95.2%; in the assay with NCI-H226 lung, 99.6%; in the assay on NCI-H322M lung, 91.9%; in the assay with NCI-H460 lung, 102%; in the assay with HOP-92 NSCLC, 81.7%; in the assay with NCI-H522 lung it was 93.6%. The growth was 103% with A549/ATCC NSCLC; 97.5% with 786-0 renal; 114% in the assay with COLO 205 colon; 95.2% in the assay on DU-145 prostate; 103% in the assay on K-562 leukemia; 82.8% with MALME-3M melanoma. In addition, the growth in the assay on MDA-MB-231 breast is 99.4%; in the assay with RXF 393 renal, 113%; in the assay on SF-268 CNS, 90.7%; with SF-295 CNS it was 94%; in the assay with SF-539 CNS, 101%; in the assay with UACC-257 melanoma, 102%. Further, the growth in the assay with M14 melanoma was 91.1%.

On to `C#CCCCCCCC[C@@H]1OC(=O)[C@H]([C@@H](C)CC)NC(=O)[C@@H]([C@@H](C)CC)NC(=O)CC(=O)[C@@H]1C`, for which the growth is 99.2% with NCI-H23 lung; 86.1% in the assay with NCI-H226 lung; 96.9% in the assay on NCI-H322M lung; 102% in the assay with NCI-H460 lung; 77.3% in the assay with HOP-92 NSCLC; 90.7% with NCI-H522 lung. Also, the growth is 107% with A549/ATCC NSCLC; 109% in the assay with 786-0 renal; 119% in the assay with COLO 205 colon; 106% in the assay with DU-145 prostate; 92.5% in the assay on K-562 leukemia; 94.7% in the assay on MALME-3M melanoma. The growth with MDA-MB-231 breast was 85.7%; in the assay with RXF 393 renal, 101%; in the assay on SF-268 CNS, 94.8%; in the assay on SF-295 CNS it was 98.6%; in the assay with SF-539 CNS, 96.2%; with UACC-257 melanoma, 121%. The growth in the assay with M14 melanoma is 93.3%.

The values are drawn from PubChem BioAssay (NCI).
